According to PubChem BioAssay (NCI):
About 83,000 compounds went through this panel and 20% of them were active in at least one assay; those are over-represented in the sample as a whole.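 Results are percent growth after 48 hours of single-concentration exposure. 100 means growth as in untreated cells, lower positive values show inhibition; negative values down to -100 show cell death.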 Active and inactive are the calls of the source. The calls were made as follows: active = growth percent below 10; inactive = the rest.

Each molecule was assayed on MDA-MB-468 breast (assay: NCI-60 one-dose screen, 48 h (100 = growth as untreated, 0 = no growth, -100 = all killed)). Conditions: 10 µM unless noted.
O=C(Nc1ccc(Nc2ccncc2)cc1)c1ccc([N+](=O)[O-])cc1 was tested, and the growth was -28.1% (active). With CCN1CCN(C(=S)SCC(=O)Nc2nc3ccc(OC)cc3s2)CC1 the growth was 97.7% (inactive). For COc1cc(CNC(=O)/C=C/C=C/c2ccc3c(c2)OCO3)ccc1OCc1cn(-c2ccc(C)c(C)c2)nn1, the growth was 65.2% (inactive). COc1ccc2c(c1)oc1c(C)c3c(c(C)c12)C(=O)N(Nc1ccccc1)C3=O was tested, and the growth was 115% (inactive). With COc1cc(CC(=O)c2ccc(O)c(OC)c2)ccc1O the growth was 101% (inactive). O=C(CSc1nnc(-c2ccc(Cl)c(Cl)c2)n1-c1ccccc1)Nc1ccc(C(=O)/C=C/c2ccc(Cl)cc2)cc1 was tested, and the growth was 98.4% (inactive). In the case of CNC(=O)c1c(NC(=O)c2ccccc2C(F)(F)F)sc2c1CCC(=O)C2, the growth was 25.1% (inactive). In the case of COc1ccccc1NC(=O)OCC12COCN1COC2, the growth was 101% (inactive). In the case of CN1CCN(Cc2ccc(NC(=O)c3cncc(C#Cc4ncc5ccccn45)c3)cc2C(F)(F)F)CC1, the growth was 36.5% (inactive). With CC(C)=CCC[C@](C)(O)[C@H]1CC[C@]2(C)[C@@H]1CC[C@@H]1[C@@]3(C)C/C(=C/c4ccc(Br)cc4)C(=O)C(C)(C)[C@@H]3CC[C@]12C the growth was 83.7% (inactive). In the case of COc1ccc2c(=O)c(OC)c(-c3cc(OC)c(OC)c(OC)c3)oc2c1, the growth was 86.5% (inactive). CC(=O)n1c(/C(C#N)=C/c2ccc(N(C)C)cc2)cc2ccccc21 was tested, and the growth was 14.2% (inactive). COc1ccc(Nc2nc(N/N=C/c3ccc(O)cc3)nc(Nc3ccc([N+](=O)[O-])cc3)n2)cc1 was tested, and the growth was 117% (inactive). In the case of COc1ccc(OC)c([N+](=O)[O-])c1C(=O)CNC(C)=O, the growth was 98% (inactive). With Cn1ccnc1C(=O)/C=C/c1ccc(NC(=O)c2ccc(F)cc2)cc1 the growth was 11.8% (inactive). CC(=O)OC[C@H]1O[C@@H](n2c(=O)cc(N)[nH]c2=O)C(OC(C)=O)[C@@H]1OC(C)=O (stereo partly specified) was tested, and the growth was 98.8% (inactive). In the case of CCCCCCCCCCCCCCCc1ccc(N)c(OC2OC(CO)C(O)C(O)C2O)c1 (stereo unspecified), the growth was 76.5% (inactive). CCOC(=O)CNC was tested, and the growth was 101% (inactive). With S=c1nn[nH]n1C1CCCCC1 the growth was 125% (inactive). In the case of N#CCC1CCCC1, the growth was 97.4% (inactive). With Nc1ccc(-c2cc3c(Nc4ccc(OCc5cccc(F)c5)c(Cl)c4)ncnc3s2)cc1 the growth was 14.2% (inactive). With c1ccc(-c2nn(-c3ccccc3)[n+](-c3cccc4ccccc34)n2)cc1 the growth was -20.4% (active). In the case of NC(=O)Nc1ccc2ncnc(Nc3ccc(Cl)cc3)c2c1, the growth was -7.15% (active). With CCN(CC)c1ccc(C2=NN(C(C)=O)C(c3cc(OC)c(OC)c(OC)c3)C2)cc1 (stereo unspecified) the growth was 17% (inactive). For Cc1ccc(S(=O)(=O)N(c2ccc(Cl)cc2)c2ccc(Br)cc2C(=O)O)cc1, the growth was 95.9% (inactive). In the case of O=C1CC(=O)OC(c2ccc([N+](=O)[O-])cc2)O1, the growth was -49.7% (active).
